# Pf growth 48h – P. falciparum growth inhibition at 48 hours (one generation); Potency, µM (doses to about 28.7 µM), for inactives: at the highest dose activity change, negative = inhibition, hits mostly inhibitors; P. falciparum luciferase growth in erythrocytes, 48 h; 310,000 compounds, 5.9% hits; note: % is set by controls: 0 for no effect and ±100 for the full control effect
#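 Firefly luciferase activity from engineered P. falciparum reports growth; inhibitors lower the luminescent signal. Cultures contained 2% hematocrit erythrocytes at 0.1% final parasitemia.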
# NS1 inh – inhibitors of influenza NS1 protein function | Potency, µM (series often up to 46.1 µM), without a hit: at the top dose activity, positive = more growth | 270,000 compounds, 0.4% hits | AID 2326; calls by dose curve; note: actives are rising curves; nearly all actives have a fitted effect of over 50% in size
#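 Growth recovery, yeast-based: influenza A NS1 expressed in S. cerevisiae causes slow growth, and suppressors are detected by OD600. The parent strain without NS1 is used as positive control.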
# HCV inhibitor – HCV inhibition; Potency, µM (series often up to 41.8 µM), without a hit: at the highest dose activity change, negative = inhibition, usual class: inhibitors; 340,000 compounds, 3.4% hits; Huh7.5.1 HCVcc-Cre infection, luciferase reporter, 44 h; note: % is set by controls: 0 for no effect and ±100 for the full control effect
#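 Antiviral activity was scored by luciferase reporter output from cells infected with HCVcc-Cre (~0.5 moi) in presence of compound, 44 h infection period, cells seeded 1,000/well 4 h prior.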
# Vaccinia Venus – inhibitors of vaccinia virus (Venus reporter) | Vaccinia virus Venus reporter expression, fluorescence | Potency, µM (series often up to 36.5 µM), without a hit: at the highest dose activity change, negative = inhibition, usual class: inhibitors | 330,000 compounds, 0.46% hits; calls by dose curve; tested in A549 cells; note: % is set by controls: 0 for no effect and ±100 for the full control effect; nearly all actives have a fitted effect of over 30% in size
# VACV mCherry inh – inhibitors of vaccinia virus infection (mCherry reporter signal); Vaccinia virus mCherry reporter infection, fluorescence; Potency, µM (titrated, usually from 36.5 µM), inactives show top-dose activity change, negative = inhibition, actives largely listed as inhibitors; 310,000 compounds, 0.63% hits; AID 720579; calls by dose curve; tested in A549 cells; note: % is set by controls: 0 for no effect and ±100 for the full control effect; nearly all actives have a fitted effect of over 35% in size
# Pf growth 96h – P. falciparum growth inhibition at 96 hour, primary screen for plastid delayed-death inhibitors; Potency, µM (top dose mostly 28.7 µM), inactives show at the top dose activity change, negative = inhibition, usual class: inhibitors; 320,000 compounds, 6.9% hits; P. falciparum luciferase reporter growth, 96 h; note: % is set by controls: 0 for no effect and ±100 for the full control effect
#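 Compounds incubated with erythrocytes infected by luciferase-expressing P. falciparum (2% hematocrit, 0.05% parasitemia final) for 96 hours, 37 C in 5% CO2. Growth inhibition scored as decreased luciferase luminescence.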
# Active calls of the source: *; i = inactive; ? = inconclusive; nt = not tested or not shown; [ ] = dose if it differs, or a comment. This is a sample that favours compounds with a hit; in the whole collection about 11% have one here. Unless noted, calls come from the whole dose curve; as a rule, active = well fitted inhibition curve with a large enough effect; inconclusive = small, poorly fitted or top-dose-only effect, or another doubt; inactive = no such curve, though single readings can be large or run the other way. Potency is the fitted concentration of half-maximal effect.
SMILES,Pf growth 48h,NS1 inh,HCV inhibitor,Vaccinia Venus,VACV mCherry inh,Pf growth 96h
Cc1ccc2c(c1)CCCN2C(=O)c1ccc2c(c1)OCO2,?,-37%,-15%,nt,nt,nt
Cc1cccc(NC(=S)NC(NC(=O)OCc2ccccc2)C(Cl)(Cl)Cl)c1 (configuration not stated),-7%,-1%,-28%,?,?,-12%
CCCCCCSc1ccc(-c2nc3cnccn3c2NC2CCCCC2)cc1,nt,nt,nt,3%,-8%,nt
CC(=O)c1cccc(NC(=O)Cn2c(=O)oc3cc(S(=O)(=O)N4CCCC4)ccc32)c1,-5%,6%,0%,-19%,-2%,-2%
C1=C(CCNc2ncnc3c2[nH]c2ccccc23)CCCC1,?,-38%,1.1µM*,?,?,0.26µM*
CCCCCn1c(CN2CCN(c3cccc(Cl)c3)CC2)nc2c1c(=O)n(C)c(=O)n2C,?,-56%,?,-24%,-6%,nt
N#Cc1ccc(C23CC4(C2)[C@H](CN(P(=O)(c2ccccc2)c2ccccc2)[C@@H]4c2ccccc2)C3c2ccc(Cl)nc2)cc1 (some centres not stated),4.7µM*,?,?,?,-20%,4.1µM*
COc1cccc(NC(=O)CN(C)C(=O)c2cccc(S(=O)(=O)Nc3ccc(C)cc3)c2)c1,?,nt,?,nt,nt,-27%
COc1cc2cc(CN(CCc3ccccc3C)C(=S)NCCCN3CCOCC3)c(=O)[nH]c2cc1OC,7.4µM*,9%,?,nt,nt,322%
COc1cc(NC(=S)NC(=O)c2cc(C)cc(C)c2)ccc1NC(=O)c1cccs1,?,26%,?,-17%,-15%,2.9µM*
COC(=O)C(NC(=O)c1ccccc1Cl)(Nc1ncc(S(=O)(=O)c2ccc([N+](=O)[O-])cc2)s1)C(F)(F)F (configuration not stated),?,-4%,?,nt,nt,nt
Cc1cccc(N2C(=O)N3[C@H](c4ccc(Cl)cc4)[C@@H]4C(=O)N(C5CCCCC5)C(=O)[C@@H]4[C@]3(Cc3ccc(Cl)cc3)C2=O)c1,?,3%,41%,-24%,i,?
COc1ccccc1NC(=O)CN1C(=O)C2(OCCCO2)c2ccccc21,4%,-3%,7%,nt,nt,-25%
Cc1ccccc1C(=O)N1CCN(C(c2ccccc2)c2ccccc2)CC1,10µM*,-5%,?,nt,nt,5.9µM*
CC1(C)CC(N(Cc2ccco2)C(=O)Cc2ccccc2)CCO1 (configuration not stated),-20%,8%,-2%,-5%,nt,?
O=C(OCC1CC(c2ccccc2Cl)=NO1)c1ccc(Br)cc1 (configuration not stated),20%,-6%,29%,-7%,-14%,35%
CC(C)n1c(N2CCN(C(=O)c3cccs3)CC2)nc2ccccc21,-20%,-5%,-12%,nt,nt,-22%
COc1ccc(N2CCN(C(=O)c3ccc(CNS(=O)(=O)c4cccc(OC)c4)cc3)CC2)cc1,-12%,19%,3.5µM*,-22%,?,2%
O=C(COc1ccc(Cl)cc1Cl)OCC(=O)N1CCCc2ccccc21,0%,-12%,1%,nt,nt,31%
NS(=O)(=O)c1ccc(NC(=O)/C=C/c2cn(-c3ccccc3)nc2-c2cccc(Cl)c2)cc1,10µM*,?,?,?,-27%,-10%
CCn1c(SCC(=O)N2CCOCC2)nc2c([nH]c3ccccc32)c1=O,?,4%,2%,nt,nt,13µM*
O=c1[nH]c(SCCOc2cccc3ccccc23)nc2ccccc12,-10%,nt,5%,-3%,-4%,2.1µM*
Cc1ccccc1C(O)(Cc1ccccc1)C1CN2CCC1CC2 (configuration not stated),nt,-2%,?,-29%,?,10µM*
CC(OC(=O)c1ccc([N+](=O)[O-])s1)C(=O)NC1CCCCC1C (configuration not stated),13µM*,nt,?,nt,nt,?
COc1ccc(Cn2c(SCc3cc(C)ccc3C)nc3cc(OC)c(OC)cc3c2=N)cc1,1.7µM*,-30%,2.8µM*,nt,nt,?
SMILES,Pf growth 48h,NS1 inh,HCV inhibitor,Vaccinia Venus,VACV mCherry inh,Pf growth 96h
CCOC(=O)Cc1csc(NC(=O)c2ccc(N3CCOCC3)cc2[N+](=O)[O-])n1,8%,nt,11µM*,nt,nt,10%
COc1ccc(Cl)cc1Nc1nc(C)nc2c1nnn2Cc1ccccc1,-15%,5%,?,-9%,-6%,-15%
COc1ccc2c(-c3ccccc3)cc(SC(C)C(N)=O)nc2c1 (configuration not stated),10µM*,nt,11µM*,-21%,-22%,?
O=C(NC1CCc2ccccc21)c1cc(COc2ccc(F)cc2F)on1 (configuration not stated),30%,2%,?,13%,-15%,0%
COc1cccc(-c2csc(N3CCN(C(=O)NC45CC6CC(CC(C6)C4)C5)CC3)n2)c1,12µM*,?,?,?,?,-24%
Cc1ccc(-n2c(C)cc(C(=O)CSc3n[nH]c(N)n3)c2C)cc1,?,13%,?,nt,nt,3.3µM*
CCOc1ccc(Cc2c(Cl)nc(SC)nc2OC)cc1,-20%,5%,-6%,nt,nt,?
Cc1cc(S(=O)(=O)N2CCN(Cc3ccccc3)CC2)c(C)s1,nt,-18%,-9%,-7%,-20%,-21%
CCOc1ccc(CN(C(=O)c2cc3ccccc3oc2=O)C2CC2)cc1,12µM*,-25%,6%,-19%,i,-9%
CCNC(=S)N(CCc1c(C)[nH]c2ccc(F)cc12)Cc1cccnc1,nt,-1%,-17%,nt,nt,16%
O=C(Cn1ncc2c3ccccc3n(Cc3ccccc3)c2c1=O)N1CCN(c2ncccn2)CC1,?,-11%,10µM*,nt,nt,?
Cc1ccc(C)c(-n2nnnc2Sc2nc([N+](=O)[O-])nn2C)c1,?,-7%,15%,?,?,42%
Cc1ccc(-n2nnnc2SCC(=O)Nc2cccc(NC(=O)c3ccco3)c2)cc1C,-15%,-10%,7.9µM*,-25%,-30%,-14%
CC(C)C(=O)Nc1ccc(N2CCN(c3ccc(F)cc3)CC2)cc1,37%,nt,4%,-7%,i,3%
Cc1cc(C)cc(OCCNC(=O)CCc2ccccc2)c1,7%,-23%,19%,-6%,-14%,?
Cc1ccc2c(CN3C(=O)NC(C)(c4ccc5c(c4)OCO5)C3=O)cc(=O)oc2c1 (configuration not stated),4.1µM*,4%,?,-11%,i,?
COc1cccc(C2/C(=C(/O)c3ccc(C)cc3)C(=O)C(=O)N2Cc2ccco2)c1 (configuration not stated),10%,5%,10%,-1%,i,7%
c1coc(-c2nn3c(-c4ccco4)nnc3s2)c1,8%,-9%,21%,-8%,4%,?
Cc1ccc(S(=O)(=O)N(CC(=O)N2CCOCC2)c2ccc(C(C)C)cc2)cc1,-18%,-18%,-4%,8%,-8%,10µM*
COc1cc2c(cc1OC)n(Cc1ccc([N+](=O)[O-])cc1)c(=O)n1nc(-c3ccccc3)nc21,nt,nt,nt,-28%,-25%,nt
CC1C(=O)N2CCCc3cc(S(=O)(=O)NCCc4ccccc4)cc1c32 (configuration not stated),-1%,6%,?,nt,nt,2.1µM*
